According to the supplement of paper PMC10849652:
Targets with a hit are over-represented here; the source holds about 8,800 in all. About 0.5% of all pairs of compound and target were hits. Unmarked numbers belong to inactive results.

Tests used:
Assay in all cases: log2 fold change, soluble protein after heating vs DMSO (PISA); higher = thermal stabilisation; K562 lysate, 10 uM; active = over 0.2 and 3.5 SD of the protein, either way, in both replicates (recomputed)
vemurafenib = compound: CCCS(=O)(=O)Nc1ccc(F)c(C(=O)c2c[nH]c3ncc(-c4ccc(Cl)cc4)cc23)c1F [vemurafenib]
How it was run: (§1)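 Soluble protein was defined as the supernatant remaining after 21,000xg for 90 min, following pooling of heated aliquots and adjustment to 0.5% NP-40 at 4°C. Before that, crude K562 extract at 1 mg/mL protein in PBS pH 7.4 with 1 mM MgCl2 was treated with 10 μM compound for 30 min and heated for 3 min across 48°C-58°C. Quantification used TMTpro 16plex LC-MS/MS with channel sums equalised, and values are log-two fold changes in thermal stability relative to solvent controls from duplicates.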

[1] = compound: CCCS(=O)(=O)Nc1ccc(F)c(C(=O)c2c[nH]c3ncc(Cl)cc23)c1F
How it was run: as §1

barasertib = compound: CCN(CCCOc1ccc2c(Nc3cc(CC(=O)Nc4cccc(F)c4)[nH]n3)ncnc2c1)CCOP(=O)(O)O [barasertib]
How it was run: as §1

[2] = compound: CC[C@@H]1C(=O)N(C)c2cnc(Nc3ccc(C(=O)NC4CCN(C)CC4)cc3OC)nc2N1C1CCCC1
How it was run: as §1

volasertib = compound: CC[C@@H]1C(=O)N(C)c2cnc(Nc3ccc(C(=O)N[C@H]4CC[C@H](N5CCN(CC6CC6)CC5)CC4)cc3OC)nc2N1C(C)C [volasertib]
How it was run: as §1

[3] = compound: CCn1c(C(=O)N(C2CC2)C2CC2)cc2c3c(ncn3C)c(Nc3cc(C)n(C)n3)nc21
How it was run: as §1

[4] = compound: CCn1cc(-c2ccnc3[nH]c(-c4cccc(CN(C)C)c4)cc23)c(-c2ccc(NC(=O)N(C)C)cc2)n1
How it was run: as §1

[5] = compound: CN1CCC(CNc2ccc3ncc(-c4cccc(OC(F)(F)F)c4)n3n2)CC1
How it was run: as §1

saracatinib = compound: CN1CCN(CCOc2cc(OC3CCOCC3)c3c(Nc4c(Cl)ccc5c4OCO5)ncnc3c2)CC1 [saracatinib]
How it was run: as §1

sotrastaurin = compound: CN1CCN(c2nc(C3=C(c4c[nH]c5ccccc45)C(=O)NC3=O)c3ccccc3n2)CC1 [sotrastaurin]
How it was run: as §1

alvocidib = compound: CN1CC[C@H](c2c(O)cc(O)c3c(=O)cc(-c4ccccc4Cl)oc23)[C@H](O)C1 [alvocidib]
How it was run: as §1

Tubastatin A = compound: CN1CCc2c(c3ccccc3n2Cc2ccc(C(=O)NO)cc2)C1 [Tubastatin A]
How it was run: as §1

[6] = compound: CNC(=O)C1=CC=CC=C1NC2=NC(=NC=C2Cl)NC3=C(C=C(C=C3)N4CCOCC4)OC
How it was run: as §1

defactinib = compound: CNC(=O)c1ccc(Nc2ncc(C(F)(F)F)c(NCc3nccnc3N(C)S(C)(=O)=O)n2)cc1 [defactinib]
How it was run: as §1

[7] = compound: CNc1nc(-c2ccc3c(N)n[nH]c3c2)cc(N2C[C@@H](C(=O)NC3CCCCC3)CC[C@H]2C)n1
How it was run: as §1

encorafenib = compound: COC(=O)N[C@@H](C)CNc1nccc(-c2cn(C(C)C)nc2-c2cc(Cl)cc(NS(C)(=O)=O)c2F)n1 [encorafenib]
How it was run: as §1

[8] = compound: COC(=O)[C@H](CCSC)NC(=O)C1=C(C=C(C=C1)NC[C@H](CS)N)C2=CC=CC=C2
How it was run: as §1

alisertib = compound: COc1cc(Nc2ncc3c(n2)-c2ccc(Cl)cc2C(c2c(F)cccc2OC)=NC3)ccc1C(=O)O [alisertib]
How it was run: as §1

[9] = compound: COc1cc2nc(-c3cc(F)ccc3O)nc(N[C@@H]3CNC[C@H]3C(C)(C)O)c2cc1OC
How it was run: as §1

gefitinib = compound: COc1cc2ncnc(Nc3ccc(F)c(Cl)c3)c2cc1OCCCN1CCOCC1 [gefitinib]
How it was run: as §1

UniProt Q7Z3J2, sequence (Q7Z3J2 whole entry, looked up): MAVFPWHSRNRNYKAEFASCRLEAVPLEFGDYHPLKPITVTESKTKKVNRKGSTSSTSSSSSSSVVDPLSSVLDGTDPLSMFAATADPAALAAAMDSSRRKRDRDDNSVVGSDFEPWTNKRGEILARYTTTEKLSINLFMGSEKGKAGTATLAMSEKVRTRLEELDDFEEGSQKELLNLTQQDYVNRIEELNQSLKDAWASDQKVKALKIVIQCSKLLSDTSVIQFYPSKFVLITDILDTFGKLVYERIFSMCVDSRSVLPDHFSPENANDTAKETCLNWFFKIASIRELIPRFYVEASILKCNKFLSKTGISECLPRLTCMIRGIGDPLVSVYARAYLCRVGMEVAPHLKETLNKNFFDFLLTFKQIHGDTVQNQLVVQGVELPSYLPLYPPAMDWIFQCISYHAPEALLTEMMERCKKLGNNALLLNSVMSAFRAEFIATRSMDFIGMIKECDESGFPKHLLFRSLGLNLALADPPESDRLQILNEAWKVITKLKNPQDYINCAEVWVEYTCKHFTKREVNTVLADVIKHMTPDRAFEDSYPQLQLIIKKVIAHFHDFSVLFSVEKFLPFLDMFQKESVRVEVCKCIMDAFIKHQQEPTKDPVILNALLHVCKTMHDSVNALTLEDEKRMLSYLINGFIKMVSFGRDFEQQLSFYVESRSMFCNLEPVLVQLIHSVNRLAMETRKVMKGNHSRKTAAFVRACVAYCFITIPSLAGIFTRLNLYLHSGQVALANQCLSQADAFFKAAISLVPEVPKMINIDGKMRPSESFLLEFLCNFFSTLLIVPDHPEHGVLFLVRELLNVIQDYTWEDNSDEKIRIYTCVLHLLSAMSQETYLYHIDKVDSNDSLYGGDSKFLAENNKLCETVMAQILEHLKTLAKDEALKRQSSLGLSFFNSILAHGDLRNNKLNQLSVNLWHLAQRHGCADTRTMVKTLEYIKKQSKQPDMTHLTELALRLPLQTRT
UniProt Q9H9H4, sequence (Q9H9H4 whole entry, looked up): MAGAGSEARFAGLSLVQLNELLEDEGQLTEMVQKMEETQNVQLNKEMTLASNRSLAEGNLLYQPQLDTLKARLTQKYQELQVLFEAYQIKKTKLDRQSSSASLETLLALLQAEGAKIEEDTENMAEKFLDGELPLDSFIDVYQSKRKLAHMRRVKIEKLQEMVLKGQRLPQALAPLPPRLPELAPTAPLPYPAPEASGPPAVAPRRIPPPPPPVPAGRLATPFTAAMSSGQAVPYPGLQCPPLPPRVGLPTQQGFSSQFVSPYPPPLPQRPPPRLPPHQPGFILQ
UniProt Q5T200, sequence (Q5T200 whole entry, looked up): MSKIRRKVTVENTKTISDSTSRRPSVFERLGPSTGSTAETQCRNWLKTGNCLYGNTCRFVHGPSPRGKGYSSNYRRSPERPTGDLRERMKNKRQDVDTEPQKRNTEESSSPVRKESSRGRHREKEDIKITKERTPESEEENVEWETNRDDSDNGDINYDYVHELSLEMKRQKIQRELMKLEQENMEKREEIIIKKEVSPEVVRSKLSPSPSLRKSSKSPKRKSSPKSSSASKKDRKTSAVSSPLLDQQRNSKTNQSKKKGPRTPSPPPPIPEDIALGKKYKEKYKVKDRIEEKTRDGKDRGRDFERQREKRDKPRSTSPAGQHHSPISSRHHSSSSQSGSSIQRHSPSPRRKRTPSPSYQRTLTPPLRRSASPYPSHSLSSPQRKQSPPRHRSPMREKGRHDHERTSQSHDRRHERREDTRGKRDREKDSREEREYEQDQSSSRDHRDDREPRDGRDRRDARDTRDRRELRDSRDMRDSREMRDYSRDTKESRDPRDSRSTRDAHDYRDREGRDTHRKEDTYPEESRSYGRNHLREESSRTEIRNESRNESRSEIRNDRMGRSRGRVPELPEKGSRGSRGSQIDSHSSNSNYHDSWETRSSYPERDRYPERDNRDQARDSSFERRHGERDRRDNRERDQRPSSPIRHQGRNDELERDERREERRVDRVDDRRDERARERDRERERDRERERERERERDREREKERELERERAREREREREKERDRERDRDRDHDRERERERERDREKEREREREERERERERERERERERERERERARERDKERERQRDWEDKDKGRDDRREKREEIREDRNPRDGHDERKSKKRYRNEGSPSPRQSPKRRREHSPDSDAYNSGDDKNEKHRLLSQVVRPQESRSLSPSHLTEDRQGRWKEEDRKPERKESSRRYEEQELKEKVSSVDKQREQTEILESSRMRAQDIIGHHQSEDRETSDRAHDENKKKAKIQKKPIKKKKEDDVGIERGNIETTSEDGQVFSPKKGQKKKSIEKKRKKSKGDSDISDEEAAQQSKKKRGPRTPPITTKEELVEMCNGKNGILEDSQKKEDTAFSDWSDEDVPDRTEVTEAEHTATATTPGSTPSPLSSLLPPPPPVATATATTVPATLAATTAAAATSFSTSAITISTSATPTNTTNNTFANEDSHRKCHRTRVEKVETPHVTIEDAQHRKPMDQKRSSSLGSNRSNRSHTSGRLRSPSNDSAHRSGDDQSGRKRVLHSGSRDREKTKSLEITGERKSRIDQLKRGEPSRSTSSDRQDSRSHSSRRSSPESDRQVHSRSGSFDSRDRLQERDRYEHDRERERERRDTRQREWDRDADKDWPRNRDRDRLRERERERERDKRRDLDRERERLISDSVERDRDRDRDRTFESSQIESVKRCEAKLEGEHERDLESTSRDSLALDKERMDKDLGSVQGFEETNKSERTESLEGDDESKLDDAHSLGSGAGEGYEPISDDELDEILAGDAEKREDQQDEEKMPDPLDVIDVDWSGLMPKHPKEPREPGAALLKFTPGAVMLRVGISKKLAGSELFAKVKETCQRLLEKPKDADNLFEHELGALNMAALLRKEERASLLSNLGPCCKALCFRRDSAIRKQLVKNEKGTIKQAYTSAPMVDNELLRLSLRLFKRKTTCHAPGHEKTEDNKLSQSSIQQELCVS
UniProt P40818, sequence (P40818 whole entry, looked up): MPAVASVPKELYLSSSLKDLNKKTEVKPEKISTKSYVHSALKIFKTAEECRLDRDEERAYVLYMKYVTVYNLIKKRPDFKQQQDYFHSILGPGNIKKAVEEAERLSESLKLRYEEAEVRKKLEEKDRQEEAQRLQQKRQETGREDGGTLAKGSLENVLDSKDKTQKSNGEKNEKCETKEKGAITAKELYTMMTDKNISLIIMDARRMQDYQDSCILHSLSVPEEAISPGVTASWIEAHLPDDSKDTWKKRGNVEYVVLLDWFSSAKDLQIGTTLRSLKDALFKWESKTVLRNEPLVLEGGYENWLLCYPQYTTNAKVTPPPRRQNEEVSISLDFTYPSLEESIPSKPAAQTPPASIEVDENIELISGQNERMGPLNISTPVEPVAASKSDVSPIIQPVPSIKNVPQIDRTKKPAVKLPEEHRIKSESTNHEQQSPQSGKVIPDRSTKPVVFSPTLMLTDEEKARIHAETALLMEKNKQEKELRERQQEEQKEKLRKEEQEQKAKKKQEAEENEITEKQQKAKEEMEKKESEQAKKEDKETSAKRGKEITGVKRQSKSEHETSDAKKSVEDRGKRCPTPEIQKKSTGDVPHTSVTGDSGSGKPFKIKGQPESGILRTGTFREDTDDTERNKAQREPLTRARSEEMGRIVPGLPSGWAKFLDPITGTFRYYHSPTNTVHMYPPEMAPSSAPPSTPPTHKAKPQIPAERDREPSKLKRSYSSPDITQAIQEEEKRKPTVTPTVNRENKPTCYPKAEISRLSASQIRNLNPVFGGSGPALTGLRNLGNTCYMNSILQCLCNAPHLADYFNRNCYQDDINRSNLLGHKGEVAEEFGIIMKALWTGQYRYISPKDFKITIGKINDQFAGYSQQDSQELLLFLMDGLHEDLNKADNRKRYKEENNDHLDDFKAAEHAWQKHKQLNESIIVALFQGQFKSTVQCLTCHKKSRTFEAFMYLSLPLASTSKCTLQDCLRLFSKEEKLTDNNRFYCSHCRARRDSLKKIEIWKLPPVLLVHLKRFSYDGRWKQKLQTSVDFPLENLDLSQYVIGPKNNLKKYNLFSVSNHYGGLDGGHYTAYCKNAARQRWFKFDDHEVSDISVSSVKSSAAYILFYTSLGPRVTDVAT
UniProt P27348, sequence (P27348 whole entry, looked up): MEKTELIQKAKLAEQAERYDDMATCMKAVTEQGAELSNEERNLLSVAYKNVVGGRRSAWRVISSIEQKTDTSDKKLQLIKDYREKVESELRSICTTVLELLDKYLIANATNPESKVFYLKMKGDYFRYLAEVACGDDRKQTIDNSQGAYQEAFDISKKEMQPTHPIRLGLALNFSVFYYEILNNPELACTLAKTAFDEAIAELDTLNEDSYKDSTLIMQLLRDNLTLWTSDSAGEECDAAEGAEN
UniProt Q9Y484, sequence (Q9Y484 whole entry, looked up): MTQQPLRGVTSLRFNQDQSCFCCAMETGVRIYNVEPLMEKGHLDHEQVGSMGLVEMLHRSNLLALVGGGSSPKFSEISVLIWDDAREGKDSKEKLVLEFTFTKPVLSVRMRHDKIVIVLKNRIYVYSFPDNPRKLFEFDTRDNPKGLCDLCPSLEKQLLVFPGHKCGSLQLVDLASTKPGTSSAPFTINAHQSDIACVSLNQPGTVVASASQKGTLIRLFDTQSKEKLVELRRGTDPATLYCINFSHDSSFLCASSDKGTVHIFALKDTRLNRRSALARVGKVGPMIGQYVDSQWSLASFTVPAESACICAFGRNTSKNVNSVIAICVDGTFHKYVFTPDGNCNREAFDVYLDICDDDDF
UniProt Q96GY0, sequence (Q96GY0 whole entry, looked up): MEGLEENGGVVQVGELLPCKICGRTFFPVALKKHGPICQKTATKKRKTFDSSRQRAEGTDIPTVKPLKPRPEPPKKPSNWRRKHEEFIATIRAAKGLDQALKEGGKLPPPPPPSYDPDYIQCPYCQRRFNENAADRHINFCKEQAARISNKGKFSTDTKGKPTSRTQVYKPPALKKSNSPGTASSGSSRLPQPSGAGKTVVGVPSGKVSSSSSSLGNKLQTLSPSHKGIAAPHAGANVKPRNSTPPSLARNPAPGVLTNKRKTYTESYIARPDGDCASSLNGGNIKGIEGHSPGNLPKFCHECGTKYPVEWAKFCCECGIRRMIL

Target | log2 fold change (vemurafenib) | log2 fold change [1] | log2 fold change (barasertib) | log2 fold change [2] | log2 fold change (volasertib) | log2 fold change [3] | log2 fold change [4] | log2 fold change [5] | log2 fold change (saracatinib) | log2 fold change (sotrastaurin) | log2 fold change (alvocidib) | log2 fold change (Tubastatin A) | log2 fold change [6] | log2 fold change (defactinib) | log2 fold change [7] | log2 fold change (encorafenib) | log2 fold change [8] | log2 fold change (alisertib) | log2 fold change [9] | log2 fold change (gefitinib)
VPS37B (UniProt Q9H9H4) | -0.001 | 0.003 | -0.012 | 0.047 | -0.011 | 0.005 | -0.018 | 0.04 | 0.048 | 0.01 | 0.025 | -0.034 | -0.047 | 0.052 | 0.024 | -0.014 | -0.053 | -0.019 | -0.003 | -0.071
VPS4A (UniProt Q9UN37) | 0.096 | -0.006 | 0.014 | -0.063 | -0.09 | 0.054 | -0.12 | -0.036 | 0.027 | 0.056 | -0.004 | -0.16 | 0.025 | 0.01 | -0.1 | -0.004 | 0.138 | 0 | -0.004 | -0.025
WDR45 isoform 2 (UniProt Q9Y484) | -0.028 | 0.043 | 0.005 | 0.052 | 0 | 0.12 | -0.19 | 0.086 | 0.01 | 0.024 | -0.065 | -0.067 | -0.001 | 0.013 | -0.059 | -0.042 | -0.051 | 0.021 | -0.008 | 0.037
VPS16 (UniProt Q9H269) | 0.038 | 0.009 | 0.007 | 0.063 | -0.04 | 0.028 | -0.049 | -0.015 | -0.017 | -0.002 | 0.032 | -0.082 | 0.002 | -0.006 | 0 | 0.049 | -0.069 | 0.031 | -0.004 | 0.013
VAV1 (UniProt P15498) | 0.032 | -0.017 | 0.022 | -0.041 | -0.002 | -0.041 | -0.114 | 0.035 | -0.011 | -0.021 | 0.005 | -0.117 | -0.028 | 0.018 | 0.007 | -0.026 | 0.025 | -0.006 | -0.044 | 0.024
ZC2HC1A (UniProt Q96GY0) | 0.13 | -0.032 | 0.078 | 0.086 | 0.031 | 0.035 | -0.057 | 0.117 | -0.011 | 0.016 | -0.034 | -0.044 | -0.021 | -0.155 | -0.04 | 0.03 | -0.235 (active) | -0.073 | -0.021 | 0.019
USP8 (UniProt P40818) | 0 | 0.015 | 0.001 | -0.008 | -0.05 | 0.033 | -0.002 | -0.063 | -0.006 | -0.021 | 0.023 | -0.018 | 0.014 | 0.02 | 0.005 | 0.004 | 0.102 | -0.011 | 0.002 | 0.015
ZMAT2 (UniProt Q96NC0) | -0.015 | 0 | -0.041 | 0.062 | 0.039 | -0.026 | -0.034 | 0.087 | 0.017 | -0.036 | -0.001 | 0.053 | -0.012 | -0.001 | -0.037 | -0.035 | -0.014 | 0.009 | 0.001 | 0.013
ZNF598 isoform 3 (UniProt Q86UK7) | 0.022 | 0.036 | 0.019 | 0.067 | -0.032 | 0.017 | -0.011 | 0.001 | -0.008 | 0.014 | -0.01 | -0.095 | 0.025 | 0.004 | 0.015 | 0.004 | -0.039 | 0.009 | 0.012 | 0.007
VAC14 (UniProt Q08AM6) | -0.002 | 0.008 | 0.021 | -0.021 | -0.02 | 0.013 | -0.032 | 0.007 | 0.007 | 0 | 0 | -0.036 | 0.022 | 0.007 | 0.005 | 0.04 | -0.051 | 0.008 | 0.006 | 0.003
VPS35L (UniProt Q7Z3J2) | 0.016 | 0.002 | 0.001 | -0.072 | -0.047 | -0.004 | -0.02 | -0.005 | 0.004 | 0.046 | 0 | -0.083 | 0.015 | 0.036 | -0.013 | 0.014 | 0.006 | -0.034 | -0.023 | -0.076
ZMYND8 isoform 19 (UniProt Q9ULU4) | 0.061 | 0.071 | 0.012 | 0.016 | -0.025 | -0.015 | -0.127 | 0.037 | -0.01 | 0.019 | 0 | -0.091 | 0.017 | 0.104 | -0.052 | -0.002 | 0.065 | 0.022 | -0.046 | -0.023
YWHAQ (UniProt P27348) | -0.029 | 0.009 | -0.023 | 0.025 | 0.023 | -0.003 | 0.625 (active) | -0.092 | -0.012 | -0.047 | 0.16 | -0.021 | -0.006 | 0 | 0.023 | -0.025 | -0.045 | -0.014 | 0.008 | -0.06
XPO1 (UniProt O14980) | 0.015 | 0.005 | 0.023 | -0.055 | -0.026 | 0.013 | -0.05 | 0.019 | 0.033 | 0.022 | 0.005 | -0.096 | -0.011 | 0.016 | -0.013 | 0.034 | -0.101 | 0.013 | 0.023 | -0.007
ZC3H13 (UniProt Q5T200) | -0.027 | -0.037 | -0.045 | 0.036 | -0.013 | -0.031 | 0.033 | 0 | -0.046 | 0.222 | -0.063 | 0.063 | -0.073 | 0.088 | -0.028 | -0.069 | 0.021 | -0.362 (active) | 0.016 | -0.077
UQCRC2 (UniProt P22695) | -0.016 | 0.01 | -0.018 | 0.026 | 0.01 | -0.015 | 0.034 | -0.003 | 0.002 | -0.02 | -0.005 | 0.035 | -0.013 | 0.014 | 0.01 | -0.001 | -0.013 | 0.022 | 0.024 | -0.013
